Assay outcomes: PubChem, several laboratories
Only some compounds are listed: those with a hit (about 12% of all), similar ones and a draw of the others.
KCC2 mod = modulates chloride dependent transport by human KCC2; Q9H2X9; KCC2 cells, thallium flux FluoZin-2 fluorescence; B-score of Tl+ flux slope (higher = more flux/activation; lower = inhibition) at 10 µM; actives 2.2% (n = 190,000);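 active = thallium flux slope and its plate-corrected score both differing from the plate sample mean at a set confidence after two filtering rounds, in either direction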;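 also: slope of fluorescence scaled to starting intensity during 10 to 20 s after thallium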
ROMK primary = modulators of human ROMK potassium channel; Tet-inducible ROMK, thallium flux fluorescence; actives lie on both sides; actives 2% (n = 130,000); B-score at 10 µM; AID 1918;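 active = signal ratio slope over the read window, or its plate-corrected B-score, at least 3 SD from the plate mean, either direction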;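 also: B-score of the F/F0 ratio slope over 7 to 12 s after thallium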
Lmaj promast = inhibitors of Leishmania major promastigote growth | Leishmania major promastigotes, resazurin fluorescence viability | inhibition, % at 10 µM | actives 9% (n = 200,000); in the data active = inhibition above about 50%;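 also: promastigotes grown with compound for 44 hours at 28 °C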
Calpain2 inh = inhibitors of pig calpain II; AID 1236; inhibition, % at 16 µM; purified calpain II, fluorogenic peptide substrate, 30 min; actives 0.37% (n = 220,000);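 active = inhibition above about 50%, limit read from the data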
WT yeast gro inh = growth inhibition of WT yeast, mitochondrial fusion screen | inhibition, % at 10 µM | AID 1362 | actives 2.1% (n = 190,000) | mitochondrial fusion phenotypic screen, WT strain; in the data active = inhibition above about 58%; tested in S. cerevisiae
KCC2 sec1 = confirmation of human KCC2 transport modulators; shares compounds with KCC2 mod; HEK293-KCC2, thallium flux, FluoZin2 fluorescence; active compounds read high; normalised thallium flux (F/F0 slope) at 10 µM; actives 15% (n = 3,700); AID 1713;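 active = thallium flux slope above the same plate's solvent-only control mean plus 3 SD; inconclusive = the two replicate wells disagree; inactive = no significant difference from solvent-only control wells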
KCC2 bumet counter = thallium flux persisting under bumetanide in KCC2 cells, counter-screen secondary assay; AID 1714; actives 49% (n = 3,700); shares compounds with KCC2 mod; normalized thallium flux at 10 µM; HEK293-KCC2 + bumetanide/ouabain, thallium flux FluoZin2; active compounds read high;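 active = thallium entry rate above the same plate's blocked-transporter control wells by more than 3 SD; inconclusive = the two repeat wells disagree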;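 also: raw slope of fluorescence over initial fluorescence between 10 and 20 s after thallium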
KCC2 sec2 = confirmation of human KCC2 transport modulators. AID 1715. HEK293-KCC2, thallium flux FluoZin2 fluorescence; actives lie on both sides; F/F0 rise rate, 10–20 s post-thallium. actives 23% (n = 3,700). shares compounds with KCC2 mod. normalized thallium flux at 10 µM;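 active = thallium flux slope more than 3 SD above or below the plate's solvent-only control mean, mostly below; inconclusive = the two repeat wells disagreed; inactive = no significant shift from solvent-only controls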
HEK counter1 = acts in parental HEK cells, KCC2 counter-screen; shares compounds with KCC2 mod; actives 46% (n = 3,700); HEK293 parental cells, thallium flux FluoZin2, ouabain; baseline-ratio fluorescence slope, 10–20 s after thallium; thallium flux rate (normalised fluorescence) at 10 µM;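 active = thallium flux rate significantly above the same plate's solvent-only control wells, beyond their mean plus 3 SD; inconclusive = the two replicate wells gave conflicting results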
KCC2 retest ouab = modulates human KCC2 on retest with ouabain; shares compounds with KCC2 mod; HEK293-KCC2, thallium flux FluoZin2 fluorescence; bidirectional: low = inhibitor, high = activator; raw Tl+ flux slope (below DMSO = inhibition, above = activation) at 10 µM; actives 48% (n = 3,700);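 active = thallium flux slope beyond 3 SD from same-plate DMSO control mean in most replicates, usually higher, sometimes lower; inconclusive = repeat tests gave conflicting results; inactive = no significant difference from controls in most replicates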;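 also: slope of initial-normalized fluorescence between seconds 10 and 20 after thallium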
HEK293 Tl flux2 = counter-screen for KCC2 modulators: effect in parental HEK293 cells; shares compounds with KCC2 mod; actives 33% (n = 3,700); thallium flux slope at 10 µM; thallium flux FluoZin-2 fluorescence slope;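 active = thallium flux slope above the same plate's solvent-control mean plus 3 SD in both duplicate wells; inconclusive = duplicate wells that disagreed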;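 also: run without ouabain in cells lacking the KCC2 cotransporter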
Of the large screens only hits and unclear results are named; the others gave an inactive call (follow-up assays come after a bar, where shown).

CSCCC(NC(=O)c1ccc([N+](=O)[O-])cc1Cl)C(=O)OCC(=O)NCCCc1ccccc1 (configuration not stated)	KCC2 mod -4.28 | KCC2 sec1 inactive | KCC2 bumet counter inconclusive | KCC2 sec2 0.0263 | HEK counter1 inactive | KCC2 retest ouab inconclusive | HEK293 Tl flux2 inactive
COc1cc2ccccc2cc1C(=O)NC(=S)Nc1cccc(C(=O)O)c1C	none (no result: ROMK primary, Lmaj promast, WT yeast gro inh)
COc1cc([N+](=O)[O-])cc(/C=N/NC(=O)c2cc(C)nc3ccccc23)c1O	none (no result: ROMK primary, Lmaj promast, WT yeast gro inh)
COc1ccccc1NC(=O)c1oc2ccc(C)cc2c1C	KCC2 mod -4.7 (no result: ROMK primary, WT yeast gro inh) | KCC2 sec1 inactive | KCC2 bumet counter inactive | KCC2 sec2 inactive | HEK counter1 inactive | KCC2 retest ouab inactive | HEK293 Tl flux2 inactive
Cc1ccc(/C=C2/Sc3ccccc3N(CC(=O)NCCCOC(C)C)C2=O)cc1	KCC2 mod -3.34 | KCC2 sec1 inactive | KCC2 bumet counter inactive | KCC2 sec2 inconclusive | HEK counter1 inactive | KCC2 retest ouab 0.0141 | HEK293 Tl flux2 inactive
C/C(=N\NC(=O)C1CC1)c1ccc2c(c1)OCCO2	none
CCC1(c2ccccc2)NC(=S)N(c2ccc(C)c(C)c2)N1 (configuration not stated)	KCC2 mod 41.8, WT yeast gro inh 68.6 | KCC2 sec1 0.0422 | KCC2 bumet counter 0.106 | KCC2 sec2 inactive | HEK counter1 0.0553 | KCC2 retest ouab 0.0595 | HEK293 Tl flux2 0.0171
Cc1cc2cc(CN(Cc3ccc4c(c3)OCO4)C(=O)c3cnccn3)c3nnnn3c2cc1C	none (no result: KCC2 mod)
CC1=NN(C(=O)c2ccc(Br)cc2)C(O)(C(F)(F)OC(F)(F)F)C1 (configuration not stated)	KCC2 mod 6.1 | KCC2 sec1 inactive | KCC2 bumet counter 0.0099 | KCC2 sec2 inactive | HEK counter1 0.0088 | KCC2 retest ouab 0.029 | HEK293 Tl flux2 inconclusive
S=c1[nH]nc(C2CCCCC2)n1/N=C/c1cccs1	KCC2 mod 6.1 (no result: ROMK primary) | KCC2 sec1 0.013 | KCC2 bumet counter 0.065 | KCC2 sec2 inactive | HEK counter1 0.023 | KCC2 retest ouab inconclusive | HEK293 Tl flux2 inconclusive
